In the library only some 31% were active in any assay of this set; here they are far more common.
CYP2C19 inhib: human CYP2C19 inhibition | P33261 | CYP2C19 Supersomes, luciferin-H EGE luminescence, 30 min | inhibition, % at 5 µM | hit rate 21% among 96,000 | AID 778;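 active = CYP2C19 inhibition above a set limit at 5 µM in the primary screen, cut at about 50% in these data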;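 note: plate controls were negative control wells for no effect and 2.5 mM tranylcypromine positive control for full effect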
CYP2C19 activ: increases human CYP2C19 enzyme activity; P33261; recombinant CYP2C19, luciferin-H EGE luminescence; active compounds read high; 0 = fully inhibited enzyme, 1 = untreated enzyme; activation factor at 5 µM; 96,000 tested, under 10 active;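 active = activation factor of at least 2 at 5 µM in the primary screen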;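 note: 0 = wells with 2.5 mM tranylcypromine and 1 = vehicle-only wells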
CYP2C9 inh: human CYP2C9 inhibition | P11712 | CYP2C9 Supersomes, luciferin-H conversion, luminescence | inhibition, % at 5 µM | hit rate 20% among 96,000;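 active = blocking of liver enzyme CYP2C9 beyond about 50% at 5 µM, limit read from the data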
Target sequence (P11712 whole entry, looked up): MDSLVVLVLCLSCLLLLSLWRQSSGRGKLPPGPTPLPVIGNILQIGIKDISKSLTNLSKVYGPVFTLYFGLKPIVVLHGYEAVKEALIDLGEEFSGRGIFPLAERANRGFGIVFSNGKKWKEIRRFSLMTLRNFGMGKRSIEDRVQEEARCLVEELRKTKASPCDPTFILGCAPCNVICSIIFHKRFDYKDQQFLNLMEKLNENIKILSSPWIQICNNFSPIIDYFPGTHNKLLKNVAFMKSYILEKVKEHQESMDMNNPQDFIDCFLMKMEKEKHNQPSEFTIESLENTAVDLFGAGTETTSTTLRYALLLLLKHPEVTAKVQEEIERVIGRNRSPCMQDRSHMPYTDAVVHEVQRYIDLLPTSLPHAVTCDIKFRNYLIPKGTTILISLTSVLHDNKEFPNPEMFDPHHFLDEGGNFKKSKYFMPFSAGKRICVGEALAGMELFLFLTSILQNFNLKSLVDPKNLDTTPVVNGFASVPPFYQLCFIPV
CYP2C9 activ: activators of human CYP2C9 | hit rate 1.4% among 96,000 | activation factor at 5 µM | P11712 | recombinant CYP2C9, luciferin-H conversion, luminescence; active compounds read high; factor 1 = untreated enzyme, 0 = blocked;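 active = activation factor of 2 or more for CYP2C9 at a 5 µM dose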;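 note: 0 = sulfaphenazole-blocked wells and 1 = vehicle-only wells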
Numbers without * were called inactive.

SMILES | CYP2C19 inhib | CYP2C19 activ | CYP2C9 inh | CYP2C9 activ
O=C(Nc1ccccc1Sc1ccccc1)c1ccccc1 | 86.0* | 0.1 | 77.4* | 0.2
COc1ccc(NC(=O)C(=O)N2N=C(C(C)C)CC2(O)C(F)(F)F)cc1 (stereo not drawn) | -4.4 | 1 | -5.7 | 1.1
Cc1ccc(S(=O)(=O)N2CCN(S(=O)(=O)N3CCCCC3)CC2)cc1 | -6.1 | 1.1 | -5.2 | 1.1
O=C1CCCCC1Sc1nnc(Cc2cccs2)n1CCc1ccccc1 (stereo not drawn) | 67.7* | 0.3 | 69.7* | 0.3
CC(C)(C)n1nnnc1C(c1cccs1)N(Cc1ccccc1)Cc1cccnc1 (stereo not drawn) | 48.5 | 0.5 | 28.9 | 0.7
CCOc1ccc2cc(C#N)c(SCC(=O)NC(C)CC)nc2c1 (stereo not drawn) | -4.7 | 1 | 53.6* | 0.5
Cn1nc(C(=O)N2CCN(S(=O)(=O)c3ccccc3)CC2)c2ccccc2c1=O | -6.2 | 1.1 | 1.8 | 1
O=C(CCSc1nc(-c2ccco2)cc(C(F)(F)F)n1)N1CCCc2ccccc21 | 96.2* | 0 | 92.3* | 0.1
O=C(N1CCOCC1)C(F)(F)C(F)(F)C(F)(F)C(F)(F)C(=O)N1CCOCC1 | 1.1 | 1 | -5.4 | 1.1
CCOc1ccc(NC(=O)CN2CCN(S(=O)(=O)c3ccc(Cl)cc3)CC2)cc1 | 80.1* | 0.2 | -9.0 | 1.1
Cc1ccccc1Cn1cnc2c([N+](=O)[O-])c(C)c(C)cc21 | 46.5 | 0.5 | 39.4 | 0.6
Cc1ccc(S(=O)(=O)N(Cc2cc3cc4c(cc3[nH]c2=O)OCCO4)CC2CCCO2)cc1 (stereo not drawn) | 20.9 | 0.8 | 24.5 | 0.8
CC1CCc2nc(NC(=O)CSc3nc4ccccc4o3)sc2C1 (stereo not drawn) | 22.5 | 0.8 | 42.6 | 0.6
Cn1c(=O)c2c(nc(SCCN3CCCCC3)n2Cc2ccc(Cl)cc2)n(C)c1=O | 8.5 | 0.9 | 19.6 | 0.8
COc1ccc(OC)c(C2C3=C(CCCC3=O)NC3=C2C(=O)CCC3)c1 | 2.1 | 1 | -6.1 | 1.1
Cc1ccc(S(=O)(=O)Nc2nc3ccc(S(C)(=O)=O)cc3s2)cc1 | 28.7 | 0.7 | 97.7* | 0
CC1CCN(c2ccc(C(=O)O)cc2)CC1 | 1.8 | 1 | 2.4 | 1
CCOC(=O)c1ccc(NC(=O)CNC(=O)c2ccccc2)cc1 | 16.0 | 0.8 | 7.9 | 0.9
COc1ncnc2sc(-c3ccccc3)cc12 | 76.5* | 0.2 | 19.5 | 0.8
NC(=O)c1ccsc1NC(=O)COC(=O)Cc1ccsc1 | 39.6 | 0.6 | 49.4 | 0.5
COc1ccc(C)cc1NC(=O)CSc1nnc(COc2ccc(C)cc2)n1Cc1ccco1 | 6.1 | 0.9 | 10.1 | 0.9
O=C(Cc1cccs1)NCc1ccccc1F | 70.6* | 0.3 | 10.3 | 0.9
COc1cc(C2C(C(=O)c3ccc(C)o3)=C(O)C(=O)N2c2cc(C)on2)cc(Br)c1O (stereo not drawn) | -4.1 | 1 | 65.6* | 0.3
Cc1[nH]c2ccccc2c1SCC(=O)N1CCOCC1 | 92.7* | 0.1 | -68.9 | 1.7
CCCCCN=Cc1c(C)[nH]n(-c2nc3ccccc3s2)c1=O | 52.6* | 0.5 | 72.7* | 0.3
SMILES | CYP2C19 inhib | CYP2C19 activ | CYP2C9 inh | CYP2C9 activ
CC(=O)Nc1nonc1NC(=O)c1ccc(C(C)(C)C)cc1 | 41.7 | 0.6 | 20.2 | 0.8
CC(C)N(C(=O)CSc1nnc(CN2CCCCCC2=O)n1-c1ccccn1)C(C)C | -3.1 | 1 | -8.6 | 1.1
O=C(OCc1nc2ccccc2s1)C1CCN(S(=O)(=O)c2cccs2)CC1 | 82.1* | 0.2 | 95.3* | 0
CCOC(=O)c1sc(=S)n(-c2ccccc2)c1SC | 58.3* | 0.4 | 48.5 | 0.5
COc1ccc(CN(Cc2ccccn2)S(=O)(=O)c2ccc(-n3cnnn3)c(OC)c2)cc1 | 89.2* | 0.1 | 92.0* | 0.1
CCOC(=O)Cc1csc(NC(=O)CCc2ccc(S(=O)(=O)N3CCOCC3)cc2)n1 | 41.6 | 0.6 | 49.8 | 0.5
Cc1cc(C)n(S(=O)(=O)c2cc(C(=O)O)c(Cl)cc2Cl)n1 | 11.2 | 0.9 | 22.4 | 0.8
CCc1cc2c(=O)nc3n(c2s1)Cc1ccccc1/C3=C(/O)c1ccc(F)cc1 | -2.2 | 1 | 13.6 | 0.9
CCOC(=O)c1c(-c2ccc(C)o2)csc1NC(=O)CSc1ncn[nH]1 | 61.0* | 0.4 | 85.3* | 0.1
CCCCCOc1ccc(NS(C)(=O)=O)cc1 | 10.0 | 0.9 | 25.7 | 0.7
Cc1cc([N+](=O)[O-])nn1CC(=O)NNC(=S)Nc1ccc(F)cc1 | 0.5 | 1 | -8.5 | 1.1
Cc1ccc(-n2nnnc2SCC(=O)N2CCN(C(=O)c3ccco3)CC2)c(C)c1 | 2.0 | 1 | 2.1 | 1
CCn1c(=O)cc(SCC(=O)Nc2cccc(SC)c2)c2ccccc21 | 9.1 | 0.9 | -38.8 | 1.4
COc1ccc(N(CC(=O)Nc2cccc(OC)c2)S(=O)(=O)c2c(C)nn(C)c2C)cc1 | 74.7* | 0.3 | 82.8* | 0.2
O=C(O)c1cc(-c2ccncc2)nc2ccc(F)cc12 | 12.0 | 0.9 | 9.6 | 0.9
C=CCn1c(SCC(=O)/C(C#N)=C(\C)N)nnc1C1CCCCC1 | 78.0* | 0.2 | -2.7 | 1
Cc1ccccc1S(=O)(=O)Cc1ccc(C(=O)NC(C)c2ccc3c(c2)OCCO3)o1 (stereo not drawn) | 98.7* | 0 | 98.5* | 0
Cc1cc(=O)[nH]c(S/C=C/c2ccccc2)n1 | 17.1 | 0.8 | 36.2 | 0.6
COc1cccc(S(=O)(=O)NCc2ccc3c(c2)OCO3)c1 | 100.3* | 0 | 91.4* | 0.1
O=C1CC(SC(=NCc2ccc3c(c2)OCO3)Nc2ccccc2)C(=O)N1 (stereo not drawn) | 96.5* | 0 | 47.8 | 0.5
CCCC(=O)Nc1cccc(C(=O)Nc2nccs2)c1 | 19.9 | 0.8 | 55.1* | 0.4
c1ccc(-c2ccc(-c3nc(-c4ccccn4)no3)cc2)cc1 | 36.4 | 0.6 | 23.8 | 0.8
CC(C)C(C)NC(=O)COc1ccc(-c2ccccc2)cc1 (stereo not drawn) | 18.0 | 0.8 | 87.2* | 0.1
CN(C)C(=S)c1ccc2ccccc2n1 | -10.8 | 1.1 | -81.8 | 1.8
O=C(CSc1nnc2scc(-c3ccccc3)n12)NCc1ccc2c(c1)OCO2 | 67.9* | 0.3 | 12.5 | 0.9
SMILES | CYP2C19 inhib | CYP2C19 activ | CYP2C9 inh | CYP2C9 activ
N#CCCN1CCN(C(=S)c2ccc(-c3ccc(Cl)cc3)o2)CC1 | 62.1* | 0.4 | 23.7 | 0.8
CCOC(=O)c1cc(C)n(CCc2ccccc2)c1C | 7.7 | 0.9 | 34.3 | 0.7
O=C(CC1CCCC1)Nc1nc2ccccc2[nH]1 | 13.1 | 0.9 | 11.9 | 0.9
CC1=C(C(=O)OC(C)C)C(c2ccccc2Cl)CC(=O)N1 (stereo not drawn) | 86.7* | 0.1 | 7.3 | 0.9
CN1C(=O)C(O)(c2sc(N)nc2-c2ccccc2)c2ccccc21 (stereo not drawn) | 25.5 | 0.7 | 11.7 | 0.9
CSC1=C(C#N)C(CC(C)C)C(C(C)=O)=C(C)N1 (stereo not drawn) | 81.5* | 0.2 | 48.8 | 0.5
NC(=O)Cn1c2[n+](c3ccccc31)CC(O)CS2 (stereo not drawn) | -19.0 | 1.2 | -12.8 | 1.1

Screening results deposited in PubChem by Sanford-Burnham Center for Chemical Genomics.
